Assay results as given in PubChem BioAssay (NCI).
Compounds without any hit were thinned out: in the full panel of roughly 79,000, 15% have a hit. Unmarked numbers belong to inactive results. Rule as the data show it: active = growth inhibition above about 70%; inactive = the rest.

Assay: NCI Yeast Anticancer Drug Screen. Data for the rad50 strain (AID 155);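 also: 0% = growth of vehicle-only cultures of the same strain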
Settings: S. cerevisiae rad50 strain growth inhibition; at 50.0 µM; active compounds read high
Outline: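 Vehicle-treated cultures provide the reference for the growth inhibition reported for compound-exposed, repair-deficient yeast.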

| SMILES | growth inhibition [%] |
| --- | --- |
| O=c1cc(CNC2CC3CCC2C3)[nH]c(=O)[nH]1 (stereo not drawn) | 7.35 |
| CC1CN(C(=O)OCC23COC4(C)CCC(C)(OC2)N34)CC(C)O1 (stereo not drawn) | 2.6 |
| CCOc1ccc(N=Cc2c3ccccc3nc3ccccc23)cc1 | -3.05 |
| CC1(c2ccc(Cl)s2)NC(=O)NC1=O (stereo not drawn) | -1 |
| CCC(O)C(O)(c1ccccc1)c1ccccc1 (stereo not drawn) | 4.05 |
| CCCCCCCCCCCCCCCCCC(=O)c1ccc(OC)c(OC)c1 | -14.8 |
| NC(Cc1c[nH]c2ccc([N+](=O)[O-])cc12)C(=O)O (stereo not drawn) | 15.9 |
| COc1ccc2ncc(COC(=O)Nc3ccccc3)c(COC(=O)Nc3ccccc3)c2c1 | 22 |
| CCCCC(C=O)(CC)CCC#N (stereo not drawn) | 45.1 |
| NC(=S)NNCC(=O)CC(O)(C(F)(F)F)C(F)(F)Cl (stereo not drawn) | -21.2 |
| C=C1C(=O)OC2C1CCC1(C)CC(Br)C(=O)C(C)C21 (stereo not drawn) | 1.7 |
| COc1ccccc1N1C(Cl)C(=O)C1c1c[nH]c2ccccc12 (stereo not drawn) | 26.9 |
| O=C(O)c1cc(C(=O)O)cc(N(CCO)CCO)c1 | -19.1 |
| Cc1c(C=O)cc(-c2ccccc2)n1C | -16.2 |
| CCOC(=O)c1[nH]n(-c2ccccc2)c(=O)c1C=NC(=S)c1cccnc1 | -12.3 |
| O=C(O)c1ccc(-c2ccc(O)cc2)cc1 | 10.8 |
| c1ccc(C2c3ccccc3-c3ncnc(N4CCCCC4)c32)cc1 (stereo not drawn) | 9.4 |
| O=C1C=CC2(CC=CCC2)CC1 (stereo not drawn) | 5.25 |
